# Test results taken from the supplement of paper PMC6555819.
# System: LXRb homodimer (NR concentration 270 nM)
# Assay: PBM binding z-score (relative to random genomic background probes); higher = stronger binding; sequences stand for … in GC…GCGATTGACAGCGTAGAATGAAGG
# Summary of the method: (§1)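 Random background probes are the reference for binding z-scores. These scores derive from regression-normalized fluorescence on custom Agilent 4×180K protein-binding microarrays incubated 1 h with ligand-free nuclear receptor dimers. Binding was detected with antibodies against each partner (one per run).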
row,Sequence,PBM binding z-score
1,TAGCCTAGGTCATGGGCCAGTAGACCACGCGAAC,-0.335
2,ATCGAAAGGTCGAGGTGATTATAGAGAAAGGGAA,0.41
3,CTCGAAAGGTCGGTAGAGGTGAGTATACGGATAA,-0.315
4,CCTAGTAGGCCAGGGTCACTCAAGCATTTCGCTT,-0.98
5,CCTTACGGGTCACTCCAGGCTATAGCATCGGAGT,-0.145
6,CGAACTAGGTCAAGGTCAGTGAATCTCCGCACGC,0.0681
7,AGAACGAGGGCACGCTGAGTTCATAGCAGAGTAG,-0.593
8,GCCACTGGGGCATCAGCAGGTTACCATAACTTAA,-1.12
9,ACTAGTTGGTCAGCTGAGATCACACACAATTCGG,0.186
10,ATTTACGGGTCAACGAGGTTATAGCACGCGTATA,1.41
11,TAGCCTAGGTCATTGGGCAAGTATAGTACGCATC,0.361
12,TCTCGGAGTACACGAAGGTCAGAGCTTTCCAGAG,-1.07
13,AGAACGAGGGCACGGTGAGTTGATAGCAGAGTAG,-0.638
14,TCAAGCAGGCCAGAGGGTCACTCAAGAGGTACGG,-1
15,CAAACTAGGTCACAGAGGCCAAAGTCCGTGCGTA,0.0915
16,CGTCAAAGTACAACTAAGGTAACGTAAAGCACGC,0.198
17,TCTTGTAGATCAAGCAGGTTAAGAAAGCCTGAGT,-0.415
18,TCATATAGGTAATACAGGTAAAAGTCGGCATCTA,0.455
19,AATACAGGGTCACTAGGCCAGAATAGGTACGAAT,1.02
20,CGAACTAGGTCATTGACAGGAGAGTGAATAGTAA,-0.158

row,Sequence,PBM binding z-score
1,ATATGTAGGTTGTCGGGTCATTCAGTTTGCGCAT,0.953
2,TAGCCTGGGTCATGGGCCAGTATACCACGCGAAC,-0.671
3,CGTCCAAGGTCAAGGGTCAGTGAAGAGATGACGG,0.392
4,ATCGAAAGATCGACGAGGTGAGTATACACCGTTT,-0.329
5,TCTTGTAGATCAAGCAGGTTAAGATAGCCTGAGT,-0.36
6,GCTACTAGTTGAAAGGGCAACCGAATGATTCTCG,-0.373
7,TCCGACAGGTGAAGGTAACTCAGGTACGCAGTCG,-0.785
8,ATGTGTAGGTTAGCTGGGGTCATTCAGACTAGGC,2.24
9,TATACAGGGTCAATGGCCAGAGTACGAATGTCGA,2.05
10,CGTCAAAGTTCAATGTAACGTAACAGAAAGCAGC,1.74
11,ATATGTAGGTTACATCCGGGTCGTTCAGGCTATG,0.653
12,CCCTACGGGTCACTGACAGGTTATAGCATTTGGA,-0.128
13,AGTCAAAGTTCATCTAGGTAACGCAAGATATGCT,1.83
14,CGTCCAAGATCAATGCTAGGTCAGTGAAAGCATT,0.134
15,TAGCCTAGGTCATTCAGGAGCCAGTATAGAAAGC,0.687
16,CCTGCTAGGTCAATGTTCAGCTAAAGCAGCTCGC,0.516
17,TCCAGTAGGTTAGGGGCATTCAGAATGGCGTCGA,-0.0601
18,TCGCGGAGGACACGAAGGTCAGAGCTTTCCAGAG,-1.29
19,CGAAGTAGGTCATCCAGGACAGTGAATACATTGA,0.447

# System: PPARa:RXRa (NR concentration 270 nM, RXRa partner concentration 90 nM)
# Assay: as above
# Summary of the method: as §1
row,Sequence,PBM binding z-score
1,TAGCCTAGGTCATGGGCCAGTAGACCACGCGAAC,4.38
2,ATCGAAAGGTCGAGGTGATTATAGAGAAAGGGAA,4.56
3,CTCGAAAGGTCGGTAGAGGTGAGTATACGGATAA,2.86
4,CCTAGTAGGCCAGGGTCACTCAAGCATTTCGCTT,3.69
5,CCTTACGGGTCACTCCAGGCTATAGCATCGGAGT,4.07
6,CGAACTAGGTCAAGGTCAGTGAATCTCCGCACGC,5.17
7,AGAACGAGGGCACGCTGAGTTCATAGCAGAGTAG,3.12
8,GCCACTGGGGCATCAGCAGGTTACCATAACTTAA,1.28
9,ACTAGTTGGTCAGCTGAGATCACACACAATTCGG,-0.138
10,ATTTACGGGTCAACGAGGTTATAGCACGCGTATA,6.1
11,TAGCCTAGGTCATTGGGCAAGTATAGTACGCATC,3.46
12,TCTCGGAGTACACGAAGGTCAGAGCTTTCCAGAG,1.84
13,AGAACGAGGGCACGGTGAGTTGATAGCAGAGTAG,2.61
14,TCAAGCAGGCCAGAGGGTCACTCAAGAGGTACGG,2.59
15,CAAACTAGGTCACAGAGGCCAAAGTCCGTGCGTA,5.36
16,CGTCAAAGTACAACTAAGGTAACGTAAAGCACGC,0.548
17,TCTTGTAGATCAAGCAGGTTAAGAAAGCCTGAGT,0.741
18,TCATATAGGTAATACAGGTAAAAGTCGGCATCTA,1.48
19,AATACAGGGTCACTAGGCCAGAATAGGTACGAAT,5.95
20,CGAACTAGGTCATTGACAGGAGAGTGAATAGTAA,4.89

row,Sequence,PBM binding z-score
1,ATATGTAGGTTGTCGGGTCATTCAGTTTGCGCAT,3.6
2,TAGCCTGGGTCATGGGCCAGTATACCACGCGAAC,4.14
3,CGTCCAAGGTCAAGGGTCAGTGAAGAGATGACGG,6.46
4,ATCGAAAGATCGACGAGGTGAGTATACACCGTTT,0.0246
5,TCTTGTAGATCAAGCAGGTTAAGATAGCCTGAGT,0.829
6,GCTACTAGTTGAAAGGGCAACCGAATGATTCTCG,2.62
7,TCCGACAGGTGAAGGTAACTCAGGTACGCAGTCG,0.847
8,ATGTGTAGGTTAGCTGGGGTCATTCAGACTAGGC,4.77
9,TATACAGGGTCAATGGCCAGAGTACGAATGTCGA,5.16
10,CGTCAAAGTTCAATGTAACGTAACAGAAAGCAGC,4.08
11,ATATGTAGGTTACATCCGGGTCGTTCAGGCTATG,3.5
12,CCCTACGGGTCACTGACAGGTTATAGCATTTGGA,5.1
13,AGTCAAAGTTCATCTAGGTAACGCAAGATATGCT,4.83
14,CGTCCAAGATCAATGCTAGGTCAGTGAAAGCATT,0.544
15,TAGCCTAGGTCATTCAGGAGCCAGTATAGAAAGC,3.57
16,CCTGCTAGGTCAATGTTCAGCTAAAGCAGCTCGC,3
17,TCCAGTAGGTTAGGGGCATTCAGAATGGCGTCGA,1.72
18,TCGCGGAGGACACGAAGGTCAGAGCTTTCCAGAG,1.84
19,CGAAGTAGGTCATCCAGGACAGTGAATACATTGA,5.16
